High-throughput results deposited in PubChem by several laboratories.
Shown are actives, neighbours in structure and some others; about 3.3% of the full set was active somewhere.
UBC13 inh – human UBC13 polyubiquitination inhibition; UBC13 polyubiquitin chain formation, TR-FRET; 330,000 tested, 0.47% active; P61088; inhibition, % at 20 µM; AID 485273; in the data active = inhibition above about 45%, passing the limit was not always enough
Target sequence (P61088 whole entry, looked up): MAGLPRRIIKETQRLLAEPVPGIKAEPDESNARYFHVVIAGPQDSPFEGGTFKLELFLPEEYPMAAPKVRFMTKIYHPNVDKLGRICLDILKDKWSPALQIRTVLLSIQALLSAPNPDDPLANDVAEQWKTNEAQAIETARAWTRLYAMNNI
SUMO HTRF inh – blocks human SUMOylation mediated by UBC9; P63279; HTRF SUMOylation assay, SAE1/SAE2 + UBC9, in vitro; inhibition, % at 35 µM; 290,000 tested, 0.36% active; AID 2006; in the data active = inhibition above about 50%, passing the limit was not always enough
Target sequence (P63279 whole entry, looked up): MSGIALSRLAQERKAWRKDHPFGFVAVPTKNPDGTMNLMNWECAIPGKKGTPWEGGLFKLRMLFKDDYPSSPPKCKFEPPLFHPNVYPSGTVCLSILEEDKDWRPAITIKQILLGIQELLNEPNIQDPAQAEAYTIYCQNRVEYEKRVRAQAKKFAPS
sPLA2-III inh – Inhibits HGIII-sPLA2 liposome hydrolysis, primary screen | QFRET BODIPY PC-A2 liposome hydrolysis, fluorescence | inhibition, % at 12.2 µM | 370,000 tested, 0.56% active | AID 743126;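 active = inhibition above mean plus 3 SD of compounds lying within the high and low control bounds, cut at about 19% in these data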;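 note: 0% = median of test compound wells and 100% = no enzyme DMSO wells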
NR3A LBD binder – NR3A (human) ligand-binding domain modulation. NR3A LBD differential scanning fluorimetry, Tm shift; 0% = protein alone, 100% = glycine-bound protein. AID 1259313. 340,000 tested, 2.5% active. Tm shift relative to glycine control, % at 25 µM;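 active = melting temperature shift of at least 10% of the positive control shift, at one fixed dose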
Casp3 counter – inhibits human caspase-3 in UBC13 counter-screen; 1,400 tested, 4% active; Recombinant caspase-3, Caspase-Glo 3/7 luminescence, 60 min; AID 488856; shares compounds with UBC13 inh; inhibition, % at 20 µM;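 active = mean inhibition across replicates above about 26%, limit read from the data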;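 note: plate controls were DMSO with caspase-3 for no effect and DMSO wells lacking enzyme for full effect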
UBC13 confirm – human UBC13 polyubiquitin inhibition, confirmed | 1,400 tested, 68% active | UBC13 polyubiquitination, TR-FRET, biochemical | shares compounds with UBC13 inh | inhibition, % at 10 µM; in the data active = inhibition above about 45%
* = called active by the depositor.

What do the screens show for `Oc1cc(Nc2ccncc2)cc2cccnc12`?
UBC13 inh: 104*; sPLA2-III inh: -24; NR3A LBD binder: 0; Casp3 counter: -2; UBC13 confirm: 109*

How did COc1ccc(CNCC#Cc2ccc(C(F)(F)F)cc2)c(OC)c1 do in these assays?
sPLA2-III inh: 1

How did C#CCOCCOCCOCCNc1nc(N2CCN(C(=O)[C@H](CCCCN)n3cc([C@@H](N)C(C)CC)nn3)CC2)nc(N2CCN(C(=O)[C@H](Cc3ccc(O)cc3)n3cc([C@@H](N)CC(C)C)nn3)CC2)n1 (stereo not given in full) do in these assays?
UBC13 inh: 57*; SUMO HTRF inh: -1; sPLA2-III inh: -2; NR3A LBD binder: 2; Casp3 counter: 2; UBC13 confirm: 38

What do the screens show for `CC(C)N(C(=O)Nc1ccc2nsnc2c1)C(C)C`?
UBC13 inh: -38; SUMO HTRF inh: 100*; sPLA2-III inh: 6; NR3A LBD binder: 2

Results for C=CCn1c(=S)[nH]c2sc3c(c2c1=O)CCC3 ?
SUMO HTRF inh: 17; sPLA2-III inh: 9; NR3A LBD binder: 2

Results for CCCOc1ccc(C(=O)NNC(=S)NC(C)=O)cc1 ?
UBC13 inh: 75*; SUMO HTRF inh: 0; sPLA2-III inh: 9; NR3A LBD binder: -1; Casp3 counter: 2; UBC13 confirm: 95*

Results for COc1ccc(Cn2ccc3ccc(-c4ccc5ccn(C(=O)C6CC6)c5c4)cc32)cc1 ?
sPLA2-III inh: -7

How did Oc1ccc(-c2csc(Nc3ncccn3)n2)c(O)c1 do in these assays?
UBC13 inh: 1; SUMO HTRF inh: 11; sPLA2-III inh: 2; NR3A LBD binder: 2

Results for COc1cc(/C=C/c2cc[n+](C)cc2)ccc1OCC(=O)Nc1ccc(Cl)c(Cl)c1 ?
UBC13 inh: 103*; SUMO HTRF inh: 35; sPLA2-III inh: -32; NR3A LBD binder: -10; Casp3 counter: -1; UBC13 confirm: 116*

How did Cc1cccn2c(=O)c(C=O)c(N3CCCCCC3)nc12 do in these assays?
UBC13 inh: 55*; SUMO HTRF inh: 2; NR3A LBD binder: -2; Casp3 counter: 3; UBC13 confirm: 64*

How did O=S1(=O)c2ccc(N3CCN(Cc4ccccc4F)CC3)cc2Oc2ccccc2CN1Cc1cn(Cc2ccc(F)cc2)nn1 do in these assays?
sPLA2-III inh: 3

What do the screens show for `CCn1c(C)cc(/C=C2/SC(=S)N(CC(=O)O)C2=O)c1C`?
UBC13 inh: -60; SUMO HTRF inh: 9; sPLA2-III inh: -4; NR3A LBD binder: 0

How did O=C(O)c1cccc(NC(=O)c2cc(S(=O)(=O)N3CCOCC3)cs2)c1 do in these assays?
UBC13 inh: -8; SUMO HTRF inh: 22; sPLA2-III inh: -1; NR3A LBD binder: 0

Results for CCCCN(CC)S(=O)(=O)c1ccc(C(=O)N(CCCN(C)C)c2nc3cc(C)cc(C)c3s2)cc1 ?
UBC13 inh: 80*; SUMO HTRF inh: 0; sPLA2-III inh: -13; NR3A LBD binder: 0; Casp3 counter: 0; UBC13 confirm: 102*

What do the screens show for `CC(=O)Nc1ccc(NC(=O)CSc2nnc(-c3cccs3)o2)cc1`?
sPLA2-III inh: 10

How did Cc1[nH]n(-c2ccccc2)c(=O)c1N=Nc1ccccc1O do in these assays?
UBC13 inh: -129; SUMO HTRF inh: -7; sPLA2-III inh: -10; NR3A LBD binder: 10*

How did Cc1ccc(NC(=O)CSc2nc3ccccc3c(=O)n2CCCC(=O)NCCCN2CCOCC2)cc1C do in these assays?
UBC13 inh: 48*; SUMO HTRF inh: -34; sPLA2-III inh: -6; NR3A LBD binder: -2; Casp3 counter: -1; UBC13 confirm: 55*

How did CCSC1=C(C#N)C2(CCCCC2)C2=C(CC(C)(C)CC2=O)N1 do in these assays?
UBC13 inh: 11; SUMO HTRF inh: 6; sPLA2-III inh: 8; NR3A LBD binder: -1

Results for N#Cc1ccc(Nc2nc(-c3ccc(O)cc3O)cs2)cc1C(F)(F)F ?
UBC13 inh: 68*; NR3A LBD binder: 23*; Casp3 counter: -1; UBC13 confirm: 55*
